USP2a inh: qHTS Assay for Inhibitors of Ubiquitin-specific Protease USP2a Using CHOP2 as the Reporter | USP2 core, Ub-CHOP2 coupled fluorogenic reporter, 485/531 | Potency, µM (titrated, usually from 38.3 µM), for inactives: at the highest dose activity change, negative = inhibition, actives largely listed as inhibitors | 330,000 tested, 0.01% active;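 also: plate controls were DMSO wells for no effect and full inhibition by NEM control for full effect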
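Cell-free coupled assay: 10nM USP2 core preincubated 30min RT with compound in Tris-HCl pH 8.0/CaCl2/CHAPS buffer, then 25nM Ub-CHOP2 and 25nM reporter substrate; fluorescence (Ex 485/Em 531) read after 60min RT, normalized to NEM inhibition, concentration-response curves fitted.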
p53 reactivation: qHTS assay for re-activators of p53 using a Luc reporter; H1299 p53-A138V BP100-luciferase reporter, luminescence, 24 h; Potency, µM (doses to about 92.2 µM), for the others: at the highest dose activity change, positive = activation, actives largely listed as activators; 320,000 tested, 0.063% active; also: % of control where 0% means no effect; nearly all actives have a fitted effect of over 45% in size
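H1299 (p53-null), stable ts p53-A138V + BP100-Luc; 1000 cells/well, Opti-MEM/10% FBS; cpd 4 pt, 1:5; 24 h, 37 deg C, 5% CO2; detection reagent 10 min RT; luminescence.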
Tb PFK block: qHTS Assay to Find Inhibitors of T. brucei phosphofructokinase; ATP-dependent 6-phosphofructokinase (Trypanosoma brucei brucei), O15648; Potency, µM (highest dose often 57.5 µM), without a hit: top-dose activity, negative = inhibition, most hits filed as inhibitors; 330,000 tested, 0.17% active; T. brucei PFK, ADP-Glo luminescence; AID 485367, 2010;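 also: 0% = uninhibited 1x PFK enzyme wells and -100% = no-enzyme wells; nearly all actives have a fitted effect of over 60% in size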
Target sequence (O15648 whole entry, looked up): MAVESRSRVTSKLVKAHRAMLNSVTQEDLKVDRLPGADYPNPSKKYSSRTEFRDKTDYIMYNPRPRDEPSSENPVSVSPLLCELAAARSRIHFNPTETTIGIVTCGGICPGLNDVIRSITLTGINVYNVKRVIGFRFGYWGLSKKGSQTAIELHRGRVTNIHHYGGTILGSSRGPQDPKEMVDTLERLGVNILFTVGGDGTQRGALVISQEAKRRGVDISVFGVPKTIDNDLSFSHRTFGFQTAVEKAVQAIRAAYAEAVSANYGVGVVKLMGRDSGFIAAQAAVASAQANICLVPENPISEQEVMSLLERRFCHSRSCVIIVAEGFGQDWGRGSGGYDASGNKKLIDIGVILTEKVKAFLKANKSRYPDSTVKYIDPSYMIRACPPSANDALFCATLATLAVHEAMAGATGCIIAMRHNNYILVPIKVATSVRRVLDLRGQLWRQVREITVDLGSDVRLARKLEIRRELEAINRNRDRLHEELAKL
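Compounds were pin-transferred as a titration series up to 57 uM into substrate buffer (0.5 mM F6P, 0.1 mM ATP, pH 8.0), then 1.25 nM PFK was added and reactions ran 45 min before ADP-Glo detection.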
GLS inhibitor: qHTS for Inhibitors of Glutaminase (GLS) | Glutaminase kidney isoform, mitochondrial (Homo sapiens), O94925 | GLS enzymatic activity, qHTS titration | Potency, µM (series often up to 45.5 µM), for inactives: top-dose activity change, negative = inhibition, hits mostly inhibitors | 410,000 tested, 0.21% active; also: % is scaled to controls: 0 for no effect and ±100 for the full control effect
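hKGA; 45 mM KH2PO4 pH 8.2 + 0.02% Tween-20; cpd via pin tool; 1 mM Gln soln; GluOx/HRP/Amplex Red; RT 30 min; fluor. t0 & final.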
* = called active by the depositor; ? = inconclusive; · = not tested or not shown; ! = not confirmed by another sample. In the library only some 0.39% were active in any assay of this set; here they are far more common. Calls follow the shape of the dose curve; as a rule, active = well fitted curve in the direction sought with a large enough effect; inconclusive = small, poorly fitted or top-dose-only effect, or another doubt; inactive = no such curve, though single readings can be large; an effect the other way counts as inactive or inconclusive. Potency is read from the fitted curve at half-maximal effect.

SMILES | USP2a inh | p53 reactivation | Tb PFK block | GLS inhibitor
Cn1sc2ccccc2c1=O | · | · | · | -13%
O=C1/C(=C/c2ccncc2)SC(=S)N1Nc1ccccc1 | 5% | 6% | -18% | 8.9µM*
COc1cc(NC(=O)CCc2c(C)nn(-c3ccc4nnc(C)n4n3)c2C)cc(OC)c1OC | · | · | · | 8%
CCOC(=O)c1ccc2c(c1)N(CC(=O)Nc1ccc(C)cc1C)C(=O)c1ccccc1S2 | · | · | · | 1%
CC1(CC(=O)N/N=C/c2cc(Br)c(O)cc2O)OCCO1 | 0% | 7% | 0% | 10µM*
O=S(=O)(Nc1ccc(-c2ccc(N3CCCC3)nn2)cc1)c1ccc(OC(F)(F)F)cc1 | · | · | · | 7%
CCC1=NN2C(=N)/C(=C\c3ccc(OCc4cc(=O)n5nc(CC)sc5n4)c(OC)c3)C(=O)N=C2S1 | 2% | -7% | -25% | 11µM*
C(=N\NC1=Nc2cccc3cccc1c23)/c1ccccc1 | 12% | 50µM* | -4% | -13%
CCCSc1ncc(Cl)c(C(=O)Nc2scc(-c3ccc(C)cc3)c2C(=O)OCC)n1 | · | · | · | 3%
Cc1cc(C)c(NC(=O)CN)c(C)c1 | 2% | 5% | 1% | 0.89µM*
COCCCNC(=O)/C(C#N)=C/c1ccc(OCC(=O)O)c(OC)c1 | 1% | 1% | ? | 10µM*
Cc1ccc(C(O)(C(=O)NNc2ccccn2)c2ccc(C)cc2)cc1 | -3% | 3% | 0% | 13µM*
CCOc1ccc2c(c1)C(=NNC(=O)c1ccncc1)c1cc(OCC)ccc1-2 | 0% | 40µM* | -3% | 9%
Oc1c(Cl)cc(Cl)cc1C1=NNC(c2ccc(Cl)cc2)C1 (stereo not given) | -5% | -6% | -9% | -18%
CCc1nn2c(=O)cc(COc3ccc(/C=C4\C(=N)N5N=C(CC(C)C)SC5=NC4=O)cc3)nc2s1 | 3% | -4% | -26% | 8%
O=C(CC(c1ccccc1)c1cc(Br)ccc1O)NCC1(c2ccccc2)CCCC1 (stereo not given) | · | · | · | 13%
Cc1cc(C)c2c(c1)NC(C(=O)O)C1CC=CC21 (stereo not given) | -1% | 0% | -14% | 10µM*
COC(=O)c1sc2cccc(F)c2c1S(=O)(=O)N1CCN(c2ccccc2OC)CC1 | · | · | · | 1%
Cc1cccc(NC(=O)CNC(=O)c2cccc(-n3cccc3)c2)c1C | 1% | 2% | 21µM* | -30%
CC1=C(C(=O)OC(C)C)C(c2ccc(Cl)cc2)n2c(s/c(=C\c3ccc(OCC(=O)O)cc3)c2=O)=N1 (stereo not given) | ? | 6% | -13% | 11µM*
CN1N=C2c3ccccc3CCC2C1c1ccc(F)cc1 (stereo not given) | 3% | 20% | -4% | -13%
COc1cc(/C=C/C(=O)C2C(=O)C=C(C)OC2=O)cc(OC)c1O (stereo not given) | 3% | 19% | 1% | 23%
C/C(=N\NC(=S)NCc1ccccc1)c1ccccc1 | 3% | ? | 3% | 8%
Cc1c(Cl)cccc1NC(=O)NCCOCCn1c(=O)oc2ccccc21 | · | · | · | -13%
Oc1c(Br)cc(Cl)cc1C=Nc1ccc(N2CCOCC2)cc1 | 1% | 0% | -7% | 13µM*
SMILES | USP2a inh | p53 reactivation | Tb PFK block | GLS inhibitor
O=C(CCc1nnc2n(Cc3ccccc3Cl)c(=O)c3ccccc3n12)Nc1ccccc1 | · | · | · | -6%
COc1ccc(C(=O)n2nc(-c3ccco3)nc2NCc2cccs2)cc1 | · | · | · | -1%
O=c1c2ccccc2cnn1-c1ccc(Cl)cc1 | 5% | 25µM* | -4% | 1%
Clc1ccc(CSc2snnc2-c2ccccc2)c(Cl)c1 | 1% | 40µM* | 4% | 3%
CCCOc1cccc(C(=O)N2CCCCC2CCN2CCCCC2)c1 (stereo not given) | · | · | · | 7%
O=c1c2cc(C(F)(F)F)ccc2sn1-c1ccccc1 | · | · | · | 11µM*
CCOC(=O)CNC(c1ccccc1)c1cc(Br)ccc1NC(=O)c1ccc(Cl)cc1 (stereo not given) | · | · | · | 1%
CCOc1ccc(-n2c(=S)sc3c(=O)[nH]c(SCC(=O)N4CCC(C)CC4)nc32)cc1 | -3% | 0% | 2% | 7.1µM*
CC(=O)Nc1cc(C(=O)OCC(=O)c2ccc(C)cc2)ccc1C | -1% | 28µM* | 1% | -2%
COc1cc(/C=N/NC(=O)NC23CC4CC(CC(C4)C2)C3)ccc1O | -2% | 5% | 1% | 7.9µM*
CCN(CC)c1ccc(CNS(=O)(=O)c2cc3c(cc2C)NC(=O)CO3)cc1 | · | · | · | 16%
Cc1ccc(OCC(=O)c2c(N)n(C)c(=O)n(C)c2=O)c([N+](=O)[O-])n1 | 0% | -3% | ? | 14µM*
O=C(O)c1cc(-c2ccc(/C=c3\sc4nc5ccc(Br)cc5n4c3=O)o2)ccc1Cl | -1% | · | 0.85µM* | ·
O=C(c1ccc(=O)oc1)N1CCOCC1 | 0% | -4% | 0% | 11µM*
Nc1ccc(C(=O)O)cc1 | 1% | 1% | ? | 2%
c1cc(CNc2ccc3c(c2)OCCO3)ccn1 | 1% | 25µM* | 2% | 19%
CC(C(=O)O)N1C(=O)/C(=C/C=C/c2ccco2)SC1=S (stereo not given) | ? | 3% | 3µM* | 4µM*
Cc1c(NC(=O)c2cc(-c3ccc(Cl)c(Cl)c3)on2)c(=O)n(-c2ccccc2)n1C | 2% | -8% | 0% | 16µM*!
C=CCOc1ccc(/C=N/NC(=O)C(=O)N2CCCCCC2)cc1OC | 3% | 0% | 0% | 8%
COc1cc(/C=C/C(=O)OCC(=O)N2CCCc3ccccc32)ccc1O | 0% | -10% | 1% | 10µM*
Cc1ccccc1C(=O)NNC(=S)Nc1cccc(C(F)(F)F)c1 | -7% | ? | 10% | 18µM*
COc1ccc(C2CC(=O)c3cc(-c4nc(-c5cccc([N+](=O)[O-])c5)cs4)c(=O)n(-c4ccccc4C)c3C2)cc1 (stereo not given) | · | · | · | -10%
COc1cccc2sc(Nc3nc(-c4ccccn4)cs3)nc12 | -3% | 25µM* | 6% | ·
CCn1cc(C(=O)OCC(=O)Nc2cc(OC)cc(OC)c2)c(=O)c2ccc(C)nc21 | · | · | · | 4%
CC(C)Oc1ccc(CNC(=O)C2CCCN(S(=O)(=O)c3ccc4c(ccn4C)c3)C2)cc1 (stereo not given) | · | · | · | 7%
COc1cc(/C=C2\SC(c3ccc(C)cc3)=NC2=O)cc(OC)c1OC | 1% | -3% | -13% | -7%
COc1ccc(S(=O)(=O)Nc2ccccc2OC)cc1NC(=O)c1cc2ccccc2oc1=O | 2% | 22µM* | 3% | 4%
